In PubChem BioAssay (EPA / NIEHS) one finds outcome and AC50 data, which are given here for 39 compounds.

Records with an inconclusive call do not appear. Active and inactive are the calls of the source. How the source made its calls: active means hit-call score of the fitted dose curve at least 0.9, where 1 is the maximum; inconclusive means response in the unintended direction; inactive means score below 0.9.

The nature of the experiment: ACEA_ER_80hr: ACEA Biosciences xCELLigence Real-Time Cell Analysis on Estrogen Receptor Agonism for Proliferation (AID 2282667). The following applies: T47D proliferation, impedance (xCELLigence), 80 h. A digest of the protocol: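 Cell-growth kinetics were measured by impedance in T47D cells treated continuously with compound (top 100 uM final, 1:4 steps, 8 points). Activity at 80 h was scored as signal gain over the DMSO baseline.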
For the compound `C=C(C)C(=O)OCC1CO1` (centres undefined), the compound was called inactive.
On the same count and under the same terms, with `CC(O)C#N` (centres undefined) the entry was “inactive”.
In general, AC50 refers to the concentration giving half of the maximal activity seen. For the compound `O=S(=O)(c1ccc(O)cc1)c1ccc(O)cc1`, the AC50 was 2180 nM (active).
On to `CCOP(=S)(S)OCC`, for which the result was inactive.
Same read-out and setting: then `CC(C)Nc1ccc(Nc2ccccc2)cc1`, with “inactive”.
Regarding `CO/N=C(/C(=O)OC)c1ccccc1COc1ccccc1C`, the call was inactive.
Consider `N#C/C=C/c1ccccc1`, for which the compound was classed as inactive.
Consider `O=C(O)C(F)(F)OC(F)(F)C(F)(F)OC(F)(F)F`, for which the result was inactive.
In the case of `CC1=C(C(=O)Nc2ccccc2)S(=O)(=O)CCO1`, the AC50 was 267 nM (active).
With `Cc1ccc(C(=O)Cl)cc1`, the compound was classed as inactive.
On to `O=C(O)CF`, for which the compound was classed as inactive.
`Clc1ccc(Oc2ccccc2)cc1`: the compound was classed as inactive.
Consider `CCOP(=O)(O)C(N)=O`, for which the outcome was inactive.
Consider `OCC(F)(F)OC(F)(F)C(F)(F)OC(F)(F)CO`, for which the AC50 is 20200 nM (active).
On to `COC(=O)C(F)(F)C(F)(F)OC(F)(C(F)(F)F)C(F)(F)OC(F)=C(F)F` (centres undefined), for which the result was inactive.
Turning to `Cc1cc(C)c(C(=O)P(=O)(c2ccccc2)c2ccccc2)c(C)c1`, the compound was classed as inactive.
Still for that read-out and setting: with `CCCCC(CC)COC(=O)c1c(Br)c(Br)c(Br)c(Br)c1C(=O)OCC(CC)CCCC` (centres undefined) the entry was “inactive”.
Consider `Oc1ccccc1Br`, for which the compound was called inactive.
`CC(C)(C)N(NC(=O)c1ccc(Cl)cc1)C(=O)c1ccccc1`: the call was inactive.
On the same count and under the same terms, then `Nc1ccc(Sc2ccc(N)cc2)cc1`, with “inactive”; and `NNC(N)=S`, with “inactive”.
Regarding `OCC(F)(F)OC(F)(F)C(F)(F)OC(F)(F)C(F)(F)OC(F)(F)F`, the outcome was inactive.
Take `Cc1c([N+](=O)[O-])cc2c(c1[N+](=O)[O-])C(C)(C)CC2(C)C`: the outcome was inactive.
In the case of `O=C(O)C(F)(F)C(F)(F)C(=O)O`, the call was inactive.
Take `CC(=O)CCc1ccc2c(c1)OCO2`: the call was inactive.
With `CC(=O)c1ccc(-c2ccccc2)cc1`, the outcome was inactive.
As for `CCOP(=S)(OCC)SCn1nnc2ccccc2c1=O`, the outcome was inactive.
Same read-out and setting: then `CCCCN(CC)C(=O)SCCC`, with “inactive”; and `CCOP(=S)(NC(C)C)Oc1ccccc1C(=O)OC(C)C` (centres undefined), with “inactive”.
On to `O=C(O)C=CC(F)(C(F)(F)F)C(F)(F)F`, for which the outcome was inactive.
Take `N#Cc1c(-c2ccc(Cl)cc2)[nH]c(C(F)(F)F)c1Br`: the call was inactive.
Take `O=c1ssc(Cl)c1Cl`: the outcome was inactive.
As for `CCCCOCC1CO1` (centres undefined), the compound was called inactive.
As for `O=C(O)C(F)(OC(F)(F)C(F)(F)C(F)(F)F)C(F)(F)F` (centres undefined), the result was inactive.
As for `Oc1ccc(I)cc1`, the compound was called inactive.
Turning to `C/C(=N\NC(=O)Nc1cc(F)cc(F)c1)c1ncccc1C(=O)O`, the AC50 was 265 nM (active).
Regarding `O=C(CBr)OCc1ccccc1`, the call was inactive.
On the same count and under the same terms, with `O=S(=O)(F)C(F)(F)C(F)(F)C(F)(F)C(F)(F)C(F)(F)C(F)(F)C(F)(F)C(F)(F)F` the entry was “inactive”; with `COP(N)(=S)OC`, “inactive”.
